Pf Dd2 inh = blocks in vitro growth of P. falciparum Dd2; P. falciparum Dd2 growth, SYBR Green, 72 h; Potency, µM (top dose mostly 28.9 µM), most hits filed as inhibitors; hit rate 4.3% among 120,000; active = well fitted inhibition curve with a large enough effect; also: nearly all actives have a fitted effect of over 65% in size
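Readout: SYBR Green fluorescence, 485 nm excitation, 535 nm emission, after ~16 h lysis at 37C. Before that, Dd2-infected red cells (2.5% hematocrit) grew 72 h with compound, 29 uM top final concentration.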
Hits are given with their value; - = inactive; [ ] = remark or other dose. The sample as a whole holds a higher share of hits than the screen did.

SMILES	Pf Dd2 inh
Cc1cnc(CC2CCN(C(=O)C3CC3)C2)n1CC1CC1 (configuration not stated)	-
OC1(c2csc(CN3CCOCC3)n2)CCN(C2COC2)CC1	-
O=C(NC1CCCCC1)[C@H]1CN2CC[C@H]1C[C@@H]2Cn1cc(CCO)nn1	-
Cc1ccc(NC(=O)Nc2ccc(C)n(CC(=O)N3CCC(C)CC3)c2=O)cc1	-
CCS(=O)(=O)N(C1CC1)C1CCOC2(CCN(C(=O)Cc3cccc(F)c3)CC2)C1 (configuration not stated)	-
N#Cc1ccccc1CN1CCC2(CC1)CC(O)CCO2 (configuration not stated)	-
CO[C@@H]1COCC[C@H]1NC(=O)c1cccc(Oc2ccccc2)c1	-
Cc1oc2ccc(O)c(CN3CCN(Cc4ccccc4)CC3)c2c1C(=O)Nc1cccc(Cl)c1C	0.562µM
c1ccc(C2=NOC3(CCN(Cc4cccc5ccccc45)CC3)C2)cc1	-
CC(=O)N1CCC(NC2(Cc3cc(CN4CCOCC4)on3)COC2)CC1	-
CC1=C[C@@H](CNC(=O)c2cnccn2)[C@H](C(C)C)C[C@H]1Cc1nc2ccc(C)cc2[nH]1	-
Cc1cc(C)cc(NC(=O)C2CCN(C(=O)c3nnn4cc(C)[nH]c(=O)c34)CC2)c1	-
O=C(N[C@H]1CO[C@H]2[C@@H]1OC[C@@H]2Nc1nccc(-c2ccc(-c3ccccc3)cc2)n1)C1CC1	-
Cc1cc(Cl)ccc1NC(=O)N1C[C@@H](F)C[C@H]1C(=O)N1CCc2ccccc2C1	-
O=C(NCC1CCOCC1)c1c[nH]c2ccccc12	-
CCOC(=O)c1ccc(NC(=O)Cn2nc(SC)c(S(=O)(=O)c3ccc(Cl)cc3)c2N)cc1	11.2µM
COc1cccc(-c2cc3c(=O)n(CCNC(=O)COc4cccc(C)c4)ccn3n2)c1	-
COc1cccc(-c2n[nH]c3c2CC(=O)N(CCc2ccncc2)C3)c1OC	-
CCN1C(=O)C2(CCN(C(=O)c3c(C)noc3C)CC2)c2ccccc21	3.5µM
Cc1ccc(-c2cc(O)c3c(c2)CNCCO3)cc1	-
CC1=C(C(=O)OCc2ccccc2)C(c2cccc(Cl)c2Cl)CC(=O)N1 (configuration not stated)	-
Cc1ccc(N2C(=O)[C@@H]3C[C@@H](NC(=O)c4cccn4C)CCN3C2=O)cc1	-
COc1ncccc1-c1cc(-c2c(C)noc2C)c2cncn2c1	10µM
Cc1cccc(CNC(=O)Cc2ccc(N(Cc3ccccc3)C(=O)c3ccco3)cc2)c1	-
CCN1C(=O)Cc2cc(C(=O)NCC3CCCO3)ccc21 (configuration not stated)	-
SMILES	Pf Dd2 inh
Cc1ccc(C)c(NC(=O)CSc2nc(-c3ccccc3)c(C#N)c(=O)[nH]2)c1	-
O=C(COc1ccccc1)NCCC1CCN(C(=O)Nc2ccccc2)CC1	11µM
CN1CC(=O)N(C2CCCNC2)Cc2c(NCCOc3ccccc3)ncnc21 (configuration not stated)	-
NC(=O)[C@@H]1C[C@H](Oc2cccnc2)CN1S(=O)(=O)c1ccccc1	-
Cc1noc(-c2cn(C3CCN(C(=O)c4cc(F)ccc4F)C3)nn2)n1 (configuration not stated)	-
CCCCN(Cc1cccnc1)C(=O)c1cnc(-c2ccc(C)cc2)[nH]c1=O	-
CCC(C(=O)N1CCN(c2ccc(C#N)cn2)CC1)n1cccn1 (configuration not stated)	-
CN1C(=O)CCC2(CNC(=O)c3ccco3)CCCC=C12 (configuration not stated)	-
COc1ccc(C2(C(=O)N3CCC(N4CC5CC(C4)[C@H]4CCCC(=O)N4C5)CC3)CC2)cc1 (some centres not stated)	-
C[S+](=O)([O-])N1CCCC2(Cc3ccccc3CN2C(=O)C2CCCC2)C1 (configuration not stated)	-
Cc1ccccc1CNC(=O)c1ccc(Cn2c(SCc3ccccc3)nc3cccnc32)cc1	11.2µM
Cc1cccc(C(=O)NC2CCN(c3cc(-c4ccc(F)cc4)[nH]n3)C2)c1 (configuration not stated)	10µM
CC(=O)Nc1ccc(CN2CCCC3(CN[S+](=O)([O-])c4ccccc4N3)C2)cc1 (configuration not stated)	-
CCOC(=O)c1[nH]c(C)c(CCC(=O)N2CCN(c3cc(C)ccc3C)CC2)c1C	0.63µM
NCc1ccc(Oc2ccc(F)c(Cl)c2)cc1	-
CC(C)(C)n1nnnc1C1CC2(CCOCC2)C(=O)N1CCc1nc2ccccc2[nH]1 (configuration not stated)	-
COc1cccc(CN2CC[C@H](c3nnc(-c4ccco4)o3)C2)c1	-
Cc1ccc(NC(=O)Cn2cc(C(=O)c3ccco3)c3ccccc32)cc1C	8.9µM
CNC(=O)CCC[C@@H]1[C@H]2CCCN3CCC[C@@H](CN1C(=O)C1CCCCC1)[C@@H]23	-
Cc1cccc(CC(=O)Nc2c(C(=O)Nc3cccc(F)c3)oc3ccccc23)c1	-
